Screens as filed in PubChem BioAssay.
Gal4-VP16 FLuc = counter-screen for ROR gamma inhibitors: Gal4-VP16 reporter; Drosophila S2 Gal4-VP16 UAS-luciferase, luminescence, 20 h; Potency, µM (highest dose often 53.6 µM), for the others: at the highest dose activity, negative = inhibition, usual class: inhibitors; actives 3.5% (n = 310,000); AID 2546;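 further: Gal4-VP16 expression switched on by copper sulfate through the metallothionein promoter; nearly all actives have a fitted effect of over 50% in size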
Luc counter = blocks Kinase-Glo luciferase, a counter-screen artifact. Potency, µM (series often up to 38.3 µM), without a hit: top-dose activity change, negative = inhibition, actives largely listed as inhibitors. actives 0.28% (n = 200,000). AID 1379. Kinase-Glo luciferase, ATP luminescence, 8 min; further: nearly all actives have a fitted effect of over 60% in size
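Recombinant Kinase-Glo luciferase, 10 uM ATP (linear range), luciferin; imidazole pH 7.2 / KCl / MgCl2 / Tween / BSA buffer; 8 min RT; luminescence.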
RORgamma inh = inhibitors of mouse ROR gamma transcriptional activity. P51450. Drosophila S2 Gal4-RORgamma UAS-luciferase reporter, 20 h. Potency, µM (highest dose often 53.6 µM), for the others: at the top dose activity change, negative = inhibition, usual class: inhibitors. actives 5.4% (n = 310,000). AID 2551; further: nearly all actives have a fitted effect of over 60% in size
Target sequence (P51450 whole entry, looked up, the tested form may be a part): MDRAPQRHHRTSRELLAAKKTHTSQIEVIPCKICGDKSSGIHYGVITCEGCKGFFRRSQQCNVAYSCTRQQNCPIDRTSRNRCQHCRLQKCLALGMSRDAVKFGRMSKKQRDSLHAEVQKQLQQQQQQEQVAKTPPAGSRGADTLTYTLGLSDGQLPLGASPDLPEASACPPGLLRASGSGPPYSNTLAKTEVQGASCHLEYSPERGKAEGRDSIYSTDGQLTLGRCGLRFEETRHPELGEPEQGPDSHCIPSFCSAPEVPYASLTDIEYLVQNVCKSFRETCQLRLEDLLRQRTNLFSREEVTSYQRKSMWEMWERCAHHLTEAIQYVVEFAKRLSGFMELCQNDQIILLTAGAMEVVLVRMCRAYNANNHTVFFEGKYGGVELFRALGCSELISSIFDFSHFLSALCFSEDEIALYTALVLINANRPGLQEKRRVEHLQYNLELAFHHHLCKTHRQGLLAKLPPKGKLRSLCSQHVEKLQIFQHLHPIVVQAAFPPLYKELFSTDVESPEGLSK
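Luciferase reporter read in Schneider cells carrying Gal4-RORγ (mouse) and UAS-Photinus luciferase; cells given compound 1 h before 700 uM copper sulfate induction, then incubated 20 h at ambient temperature.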
* hit, by the source's call; [ ] = another dose, or the depositor's remark. Hits are enriched below; roughly 6.4% of the tested compounds scored in any of these assays. The call rests on the fitted dose curve; in most records, active means well fitted curve in the direction sought with a large enough effect; inconclusive means small, poorly fitted or top-dose-only effect, or another doubt; inactive means no such curve, though single readings can be large; an effect the other way counts as inactive or inconclusive. On the % scale 0 is the no-effect control and ±100 the full control effect; potency means the concentration at half of the fitted maximal effect.

Screening COC(=O)/C=C1/SC(=NC(=O)c2ccccc2)NC1=O returned Gal4-VP16 FLuc -7% and RORgamma inh 35%.
Screening CCNC(=O)NC(=O)CN(C)c1ccccc1 returned Gal4-VP16 FLuc 2%, Luc counter 1% and RORgamma inh -9%.
Screening COC(=O)C1CN(C(=O)COc2ccc(C)c(C)c2)c2ccccc2O1 (stereo unspecified) returned Gal4-VP16 FLuc 0% and RORgamma inh 8%.
Cc1csc(N/N=C/c2ccccc2F)n1 was read as Gal4-VP16 FLuc -79% and RORgamma inh inconclusive.
`Cc1ccc(C(=O)NC(=S)NCC2CCCO2)cc1Br` (stereo unspecified) gave Gal4-VP16 FLuc inconclusive, Luc counter 0% and RORgamma inh 5µM*.
`COc1ccccc1N/C(=N/S(=O)(=O)c1ccc(C)cc1)c1ccc(Cl)cc1` gave Gal4-VP16 FLuc -13%, Luc counter 0% and RORgamma inh inconclusive.
For COc1ccccc1CNC(=O)C(=O)Nc1ccc(C(=O)N2CCC(C)CC2)cc1 the results were Gal4-VP16 FLuc -12% and RORgamma inh 4%.
O=C(Cc1cccs1)NNC(=S)NC(=O)c1ccco1 was read as Gal4-VP16 FLuc 19%, Luc counter 0% and RORgamma inh 7.9µM*.
Screening NC(=S)n1[nH]c(-c2ccc([N+](=O)[O-])cc2)c(N=Nc2ccccc2[N+](=O)[O-])c1=O returned Gal4-VP16 FLuc -13%, Luc counter -1% and RORgamma inh inconclusive.
CCCCNC(=S)N1CCN(c2ccccc2Cl)CC1 was read as Gal4-VP16 FLuc 16%, Luc counter -2% and RORgamma inh 11µM*.
For Nn1cnnc1SCC(=O)Nc1ccc(C2CCCCC2)cc1 the results were Gal4-VP16 FLuc -10%, Luc counter -7% and RORgamma inh 20%.
COC(=O)NNC(=O)c1ccc(C(C)(C)C)cc1 was read as Gal4-VP16 FLuc -10%, Luc counter -3% and RORgamma inh 13%.
Screening CC(C)C[C@H](NC(=O)c1nc[nH]c1C(=O)N[C@@H](CCCCNC(=O)OC(C)(C)C)C(=O)OC(C)(C)C)C(=O)OC(C)(C)C returned Gal4-VP16 FLuc 11µM* and RORgamma inh 5µM*.
Screening COc1ccc(NC(=S)NNC(=O)c2ccccc2OC(F)F)cc1 returned Gal4-VP16 FLuc -8%, Luc counter -2% and RORgamma inh 13µM*.
`Cc1c(N=C2NC(=O)/C(=C/c3ccc(O)cc3)S2)c(=O)n(-c2ccccc2)n1C` gave Gal4-VP16 FLuc inconclusive, Luc counter 4% and RORgamma inh 5µM*.
For COc1ccc(CC(=O)NNC(=S)Nc2ccccc2)cc1Cl the results were Gal4-VP16 FLuc 3%, Luc counter 6% and RORgamma inh inconclusive.
`CCOc1ccc(C(=O)Nc2cccc(-c3nc4ccccc4[nH]3)c2C)cc1[N+](=O)[O-]` gave Gal4-VP16 FLuc -2%, Luc counter 3% and RORgamma inh 30%[10 µM].
Screening CC(C)NCc1nnc(-c2ccccc2Cl)o1 returned Gal4-VP16 FLuc 2% and RORgamma inh 2%.
CC(C)(CO)CN1CCC(n2nccc2NC(=O)C2CCCC2)CC1 was read as Gal4-VP16 FLuc 4% and RORgamma inh -4%.
`COc1cccc2c1C(=O)c1c(O)c3c(c(O)c1C2=O)C[C@@](O)(C(=O)CO)C[C@@H]3OC1CC(N)C(O)C(C)O1` (stereo partly specified) gave Gal4-VP16 FLuc 10µM* and RORgamma inh -40%[10 µM].
O=c1c2ccccc2ncn1Cc1ccccc1 was read as Gal4-VP16 FLuc -12% and RORgamma inh 15%.
`CN(C)CCNC(=O)/C(=C/c1ccc(-c2cccc([N+](=O)[O-])c2)o1)NC(=O)c1ccccc1` gave Gal4-VP16 FLuc 1%, Luc counter -2% and RORgamma inh 33%.
For CS[C@@H]1SC[C@H]2C(=O)N(C)C(C(C)C)C(=O)OC[C@@H](NC(=O)c3cnc4ccccc4n3)C(=O)N[C@@H](C)C(=O)N(C)[C@H]1C(=O)N(C)C(C(C)C)C(=O)OC[C@@H](NC(=O)c1cnc3ccccc3n1)C(=O)N[C@@H](C)C(=O)N2C (stereo partly specified) the results were Gal4-VP16 FLuc -1% and RORgamma inh 0.04µM*.
For c1ccc(CCc2nc3ccccc3[nH]2)cc1 the results were Gal4-VP16 FLuc -5%, Luc counter -15% and RORgamma inh 2%.
Screening CC(C)[C@H](CO)N(Cc1cccc(F)c1)c1nc(Nc2cccc(Cl)c2)c2ncn(C(C)C)c2n1 returned Gal4-VP16 FLuc -23% and RORgamma inh 5%.
For CC(=O)Nc1ccc(NC(=O)CCn2c(=S)oc3ccccc32)cc1 the results were Gal4-VP16 FLuc 8%, Luc counter 0% and RORgamma inh -3%.
`CCc1ccc(-n2c(SCC(=O)c3ccc4c(c3)NC(=O)CO4)nc3ccccc3c2=O)cc1` gave Gal4-VP16 FLuc -1%, Luc counter 1% and RORgamma inh 2.5µM*.
COc1ccccc1/C=C/C=N/n1c(-c2ccco2)n[nH]c1=S was read as Gal4-VP16 FLuc 2% and RORgamma inh 0.63µM*.
O=C1C=C(Nc2ccccc2)C(=O)c2ccccc21 was read as Gal4-VP16 FLuc inconclusive, Luc counter -28% and RORgamma inh inconclusive.
Screening C=CCn1c(SCc2csc(-c3ccc(Cl)cc3)n2)nnc1-c1ccccc1OC returned Gal4-VP16 FLuc -4% and RORgamma inh inconclusive.
Screening NNC(=O)c1sc2cc(C(F)(F)F)cnc2c1-c1cccnc1 returned Gal4-VP16 FLuc inconclusive and RORgamma inh 14µM*.
`Cc1cc([N+](=O)[O-])ccc1NC(=S)NC(=O)Cc1ccccc1` gave Gal4-VP16 FLuc inconclusive, Luc counter -6% and RORgamma inh 22µM*.
`CC(C)CCN1CCN(C2CSCCSC2)CC1CCO` (stereo unspecified) gave Gal4-VP16 FLuc -9%, Luc counter 0% and RORgamma inh 12%.
Screening Cc1cc(C)cc(-n2ncc3c2CCCC3NC(=O)c2cc(C)n(C)n2)c1 (stereo unspecified) returned Gal4-VP16 FLuc 1% and RORgamma inh 6%.
Screening CCOC(=O)c1oc2ccc(/C=N/O)c(Cl)c2c1C returned Gal4-VP16 FLuc 3.2µM*, Luc counter -1% and RORgamma inh 0.56µM*.
Screening CCNC(=S)NNC(=O)c1cc(-c2cccc(C)c2)nc2ccccc12 returned Gal4-VP16 FLuc 8.9µM*, Luc counter 13µM* and RORgamma inh 3.5µM*.
COc1ccc(-c2cc(C(F)(F)F)n3nc(C(=O)N4CCN(C(=O)c5ccco5)CC4)cc3n2)cc1 was read as Gal4-VP16 FLuc -2% and RORgamma inh 0%.
For O=C(Nc1nc(-c2cc3ccccc3o2)cs1)c1ccc(S(=O)(=O)N2CCCC2)cc1 the results were Gal4-VP16 FLuc 7.9µM*, Luc counter 0% and RORgamma inh inconclusive.
CCCCC#Cc1cncc(C(=O)N/N=C/c2cccc(OC)c2)c1 was read as Gal4-VP16 FLuc inconclusive and RORgamma inh 11µM*.
Screening Cc1ccccc1-n1c(=S)[nH]c2nc3c(cc2c1=O)COC(C)(C)C3 returned Gal4-VP16 FLuc 11µM* and RORgamma inh 5µM*.
For Cc1ccc2nc(Nc3nc(C)cc(-c4ccccc4)n3)[nH]c(=O)c2c1 the results were Gal4-VP16 FLuc -9% and RORgamma inh -23%.
For C=C(C(=O)O)[C@@H]1CC[C@@]2(C)CCC[C@](C)(O)[C@@H]2C1 the results were Gal4-VP16 FLuc -6%, Luc counter 0% and RORgamma inh -3%.
Screening COc1ccccc1N1CCN(c2ccc([N+](=O)[O-])cc2Cl)CC1 returned Gal4-VP16 FLuc -8%, Luc counter 0% and RORgamma inh 30%[10 µM].
For O=C(N1CCOCC1)N1CCc2ccccc21 the results were Gal4-VP16 FLuc 1% and RORgamma inh 12%.
